PfG6PD inh: PfG6PD enzyme inhibitors, primary screen, biochemical, fluorescence intensity, uHTS | glucose-6-phosphate dehydrogenase-6-phosphogluconolactonase (Plasmodium falciparum 3D7) | PfGluPho enzyme, NADPH resazurin-diaphorase fluorescence | inhibition, % at 20 µM | 350,000 tested, 0.78% active | AID 504690, 2011;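 active = inhibition reaching at least a set limit at 20 µM in the primary screen, cut at about 59% in these data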;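 also: 0% = DMSO wells with substrate and 100% = DMSO wells lacking glucose-6-phosphate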
KLK7 zymogen act: proKLK7 zymogen activators, primary screen, biochemical, fluorescence intensity; purified proKLK7, EDANS-DABCYL substrate fluorescence; 100% is mature enzyme control, 0% vehicle; activation, % at 7 µM; 370,000 tested, 0.9% active;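 active = activation above the mean of all tested compounds plus 3 SD, computed per campaign excluding outliers beyond control limits, cut at about 13% in these data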
Target sequence (P49862 whole entry, looked up): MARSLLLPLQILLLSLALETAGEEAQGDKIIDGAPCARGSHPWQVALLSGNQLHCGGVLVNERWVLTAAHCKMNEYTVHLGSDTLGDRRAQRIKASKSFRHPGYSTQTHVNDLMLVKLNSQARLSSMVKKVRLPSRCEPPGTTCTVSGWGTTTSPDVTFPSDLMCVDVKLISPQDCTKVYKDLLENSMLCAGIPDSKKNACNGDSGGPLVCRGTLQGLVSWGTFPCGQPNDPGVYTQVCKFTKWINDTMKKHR
FAS-TE inh: FAS thioesterase domain inhibitors, primary screen, biochemical, fluorescence intensity, uHTS; Fatty acid synthase (Homo sapiens), P49327; recombinant FAS-TE, OMFH fluorogenic substrate, fluorescence endpoint; inhibition, % at 15 µM; 360,000 tested, 0.67% active; AID 602261, 2012;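 active = compounds whose normalised, plate-corrected inhibition of enzyme fluorescence in the single-dose primary screen is 50% or more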;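 also: 0% = DMSO with enzyme and 100% = substrate without enzyme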
Neddylation inh: inhibitors of cullin neddylation, primary screen, biochemical, TR-FRET, uHTS, NAE and Ubc12; NEDD8-conjugating enzyme Ubc12 (Homo sapiens) + NEDD8-activating enzyme E1 regulatory …; calls only at 25 µM; 360,000 tested, 0.58% active; in the data active = inhibition above about 36%
PfG6PD confirm: PfG6PD inhibitors, hit retest, confirmation, biochemical, fluorescence intensity, single concentration. shares compounds with PfG6PD inh. recombinant PfGluPho, NADPH-diaphorase-resazurin fluorescence. AID 504753, 2011. inhibition, % at 20 µM. 2,400 tested, 34% active;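 active = inhibition of at least 50% at 20 µM in any single replicate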;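 also: 0% = DMSO with substrate and 100% = DMSO lacking glucose-6-phosphate substrate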
Diaphorase 10uM: diaphorase inhibitors and chemical oxidizers, confirmation, counter-screen for P. falciparum G6PD inhibitor project, biochemical, fluorescence intensity, 10 µM NADPH; shares compounds with PfG6PD inh; diaphorase-coupled resazurin reduction, NADPH 10 uM; inhibition, % at 20 µM; 820 tested, 39% active;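 active = average inhibition reaching 50% or more with the compound at 20 µM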;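 also: resorufin red fluorescence formed as diaphorase reduces resazurin using NADPH; 0% = DMSO with enzyme and 100% = DMSO without enzyme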
Diaph ctr 30uM: diaphorase inhibitors and chemical oxidizers, confirmation, counter-screen for P. falciparum G6PD inhibitor project, biochemical, fluorescence intensity, 30 µM NADPH. shares compounds with PfG6PD inh. Diaphorase/resazurin coupled assay, resorufin fluorescence. inhibition, % at 20 µM. 820 tested, 29% active;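 active = inhibition averaging 50% or more, tested at 20 µM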;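 also: 0% = DMSO with enzyme and 100% = DMSO wells lacking diaphorase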
Starred values were filed as active, the others as inactive. Most compounds without a hit are left out; they make up all but 2.7% or so of the library.

For Cc1cc(C(=O)Nc2ccc(Cl)cc2)c(C)n1-c1ccccc1 the results were PfG6PD inh 98*, KLK7 zymogen act -1, FAS-TE inh 33, Neddylation inh inactive and PfG6PD confirm 11.
Screening CCCCCCC(=O)NC1CCCCN(Cc2ccc(Cl)cc2)C1=O (stereo not given) returned KLK7 zymogen act 0.
COc1ccc(C(=O)N2CCCC(c3cc(C(=O)NCc4ccccc4)no3)C2)cc1 (stereo not given) was read as KLK7 zymogen act -1, FAS-TE inh -2 and Neddylation inh inactive.
COC(=O)[C@H](CCSC)NC(=O)c1cc2c(cn1)[nH]c1ccccc12 was read as PfG6PD inh 80*, KLK7 zymogen act 8, FAS-TE inh -2, Neddylation inh inactive, PfG6PD confirm 57*, Diaphorase 10uM -10 and Diaph ctr 30uM -7.
For COc1ccc(Nc2ccnc3ccccc23)cc1 the results were PfG6PD inh 12, KLK7 zymogen act 0, FAS-TE inh -2 and Neddylation inh inactive.
CC1(C(=O)Nc2ccc3c(c2)OCCO3)CCN1C(=O)CC1CCCC1 (stereo not given) was read as KLK7 zymogen act 0, FAS-TE inh -6 and Neddylation inh inactive.
Screening c1ccc(COn2nnc3ccccc32)c(COn2nnc3ccccc32)c1 returned PfG6PD inh 50, KLK7 zymogen act 0, FAS-TE inh 30, Neddylation inh inactive and PfG6PD confirm 14.
Screening CC(=O)Nc1cncc(-c2cccc(C(=O)NCCN(C)C)c2)n1 returned KLK7 zymogen act 1, FAS-TE inh -4 and Neddylation inh inactive.
Screening O=C(CCC(=O)Nc1ccccc1Cl)N/N=C/c1ccccc1 returned PfG6PD inh 105*, KLK7 zymogen act 0, FAS-TE inh -10, Neddylation inh inactive, PfG6PD confirm 81*, Diaphorase 10uM 69* and Diaph ctr 30uM 48.
COC(=O)C1CN(C2CC2)CCS(=O)(=O)N1Cc1cn(Cc2ccc(C)cc2)nn1 (stereo not given) was read as KLK7 zymogen act 0.
For CCOC(=O)[C@]12CCCC3=C1N(CCC3)C(=O)[C@@H](CC(=O)N1CCCCC1)C2 the results were KLK7 zymogen act 0.
Cc1ccnc2nc(C(=O)OCC(=O)N(C)C3CCCCC3)nn12 was read as PfG6PD inh 3, KLK7 zymogen act 0, FAS-TE inh -8 and Neddylation inh inactive.
`Cc1ccc(NC(=O)c2cc(N3C(=O)C=CC3=O)ccc2N2CCOCC2)cc1Cl` gave PfG6PD inh 74*, KLK7 zymogen act 0, FAS-TE inh 14, Neddylation inh inactive, PfG6PD confirm 102*, Diaphorase 10uM -28 and Diaph ctr 30uM -22.
For CCOc1ccc(-c2c(=O)n(O)c3ccccc3[n+]2[O-])cc1 the results were PfG6PD inh 61*, KLK7 zymogen act -5, FAS-TE inh -6, Neddylation inh inactive and PfG6PD confirm 17.
For N#CC1=C2SCN(Cc3ccco3)CN2C(=O)CC1c1ccccc1F (stereo not given) the results were PfG6PD inh 67*, FAS-TE inh -5, Neddylation inh inactive and PfG6PD confirm 30.
Screening CC(C)(C)c1ccc(S(=O)(=O)N2CCCC2C(=O)N2CCN(c3ccccc3)CC2)cc1 (stereo not given) returned KLK7 zymogen act 0.
For COC(=O)[C@]12C[C@H](CC(=O)NCC34CC5CC(CC(C5)C3)C4)C(=O)N(CCc3ccc(OC)c(OC)c3)C1=C[C@H](C(C)(C)C)O[C@@H]2C the results were KLK7 zymogen act 0.
Screening CCOC(=O)C(=CNc1cc(C)nn1-c1ccc(C)cc1)C(=O)OCC returned PfG6PD inh 21, KLK7 zymogen act 1, FAS-TE inh -5 and Neddylation inh inactive.
For CN(CC(=O)Nc1ccc(F)cc1)C(=O)c1cc([N+](=O)[O-])ccc1N1CCOCC1 the results were PfG6PD inh -6, KLK7 zymogen act 0, FAS-TE inh 38 and Neddylation inh inactive.
For O=C(O)C(Cc1ccccc1)N1C(=O)C=CC1=O (stereo not given) the results were PfG6PD inh 90*, KLK7 zymogen act 0, FAS-TE inh -7, Neddylation inh inactive, PfG6PD confirm 85*, Diaphorase 10uM 18 and Diaph ctr 30uM 2.
For CCC1CCc2c(sc(NC(=O)c3cnccn3)c2C(N)=O)C1 (stereo not given) the results were PfG6PD inh 69*, KLK7 zymogen act -1, FAS-TE inh -6, Neddylation inh inactive and PfG6PD confirm 33.
`CCOC(=O)c1c(-c2ccc(C)o2)csc1NC(=O)COC(=O)c1cccs1` gave PfG6PD inh 59*, KLK7 zymogen act 0, FAS-TE inh 32, Neddylation inh inactive and PfG6PD confirm -3.
Screening COc1cc(NCCCCCCN)c2ncccc2c1OC returned PfG6PD inh 90*, KLK7 zymogen act 0, FAS-TE inh 17, Neddylation inh inactive and PfG6PD confirm 46.
C/C(Cn1nnc([N+](=O)[O-])n1)=N\NC(=O)c1ccc(O)cc1 was read as PfG6PD inh 71*, KLK7 zymogen act 0, FAS-TE inh -4, Neddylation inh inactive, PfG6PD confirm 53*, Diaphorase 10uM 27 and Diaph ctr 30uM 27.
For CCc1ccc(C(=O)/C=C/c2cnn(C)c2C)s1 the results were PfG6PD inh 59*, KLK7 zymogen act 5, FAS-TE inh -6, Neddylation inh inactive and PfG6PD confirm 39.
Screening Cc1cc(NC(=O)CN2CCN(c3ccc(O)cc3)CC2)no1 returned PfG6PD inh 68*, KLK7 zymogen act 0, FAS-TE inh -7, Neddylation inh inactive and PfG6PD confirm 36.
`CCCc1cc(-c2nc(N)ncc2-c2csc(C)n2)c(O)cc1OC` gave PfG6PD inh -15, KLK7 zymogen act 0, FAS-TE inh 9 and Neddylation inh inactive.
For O=C(CCCSc1ccc(Cl)cc1)Nc1cc(S(=O)(=O)N2CCOCC2)ccc1O the results were PfG6PD inh 74*, KLK7 zymogen act 0, FAS-TE inh 3, Neddylation inh inactive and PfG6PD confirm 25.
For COc1ccccc1NC(=O)Nc1sccc1-c1nc2ccccc2s1 the results were PfG6PD inh 78*, KLK7 zymogen act -29, FAS-TE inh 21, Neddylation inh inactive and PfG6PD confirm 22.
Cc1cc(C)c(NC(=S)NCC2CCN(C(C)c3ccccc3)C2)c(C)c1 (stereo not given) was read as PfG6PD inh 84*, KLK7 zymogen act 0, FAS-TE inh -5, Neddylation inh inactive, PfG6PD confirm 76*, Diaphorase 10uM 0 and Diaph ctr 30uM -3.
For O=C(Nc1ccc2c(c1)OCCO2)c1cc2sccc2n1Cc1ccccc1 the results were PfG6PD inh 39, KLK7 zymogen act -56, FAS-TE inh 36 and Neddylation inh inactive.
